According to PubChem BioAssay AID1159580 (chemical genetic matrix, 2015):
“And” between values parts separate entries of the source, which are not always exact repeats. Equal values may be shown once. In all, about 5,500 compounds went through this assay and about 2,000 (36%) were called active. Another 18% or so got no clear call; they are omitted. Cut-off read from the data, not from the text of the source: active = normalized growth mostly below about 0.91 (no sharp cut-off); inconclusive = no clear call, values can overlap the other calls; inactive = mostly above about 0.92. This is one part of the list.

Assay: chemical genetic growth profiling, strain panel (AID 1159580);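 note: tested at 20 µM; growth read once vehicle control cultures reached saturation at 30 °C; 1 = growth at the plate median or of vehicle wells; lower values mean less growth of the strain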
Settings: S. cerevisiae deletion strains, growth OD

Measured: normalized growth

CC1(C)O[C@@H]2CC3C4CCC5=CC(=O)C=C[C@]5(C)[C@@]4(F)[C@@H](O)C[C@]3(C)[C@]2(C(=O)CO)O1 (some centres not stated)
inactive: locus YAL013W, strain DEP1, hits give low values 1.02 | locus YAL021C, strain ccr4, hits give low values 0.99 | locus YAL026C, strain drs2, hits give low values 1 | locus YAL030W, strain snc1, hits give low values 0.996 | locus YBL061C, strain skt5, hits give low values 0.98 | locus YBR009C, strain hhf1, hits give low values 0.992 | locus YBR021W, strain FUR4, hits give low values 0.946 | locus YBR023C, strain chs3, hits give low values 0.993 | locus YBR171W, strain sec66, hits give low values 1 | locus YBR229C, strain ROT2, hits give low values 1.01 | locus YBR231C, strain swc5, hits give low values 0.987 | locus YBR279W, strain paf1, hits give low values 0.991 | locus YCL011C, strain gbp2, hits give low values 1.02 | locus YCL016C, strain dcc1, hits give low values 0.968 | locus YCL029C, strain bik1, hits give low values 1 | locus YCL061C, strain MRC1, hits give low values 1.01 | locus YCL069W, strain vba3, hits give low values 1.01 | locus YCR088W, strain abp1, hits give low values 1.01 | locus YDL005C, strain med2, hits give low values 1 | locus YDL035C, strain GPR1, hits give low values 1.01 | locus YDL040C, strain nat1, hits give low values 0.988 | locus YDL074C, strain BRE1, hits give low values 1.12 | locus YDL101C, strain DUN1, hits give low values 1.01 | locus YDL134C, strain PPH21, hits give low values 1.01 | locus YDL185W, strain tfp1, hits give low values 1.01 | locus YDL192W, strain arf1, hits give low values 1.01 | locus YDR001C, strain nth1, hits give low values 1 | locus YDR069C, strain doa4, hits give low values 0.998 | locus YDR101C, strain arx1, hits give low values 0.992 | locus YDR137W, strain rgp1, hits give low values 1.01 | locus YDR150W, strain NUM1, hits give low values 1.02 | locus YDR159W, strain sac3, hits give low values 0.928 | locus YDR162C, strain NBP2, hits give low values 1.01 | locus YDR195W, strain ref2 0.954 | locus YDR297W, strain sur2, hits give low values 0.997 | locus YDR318W, strain mcm21, hits give low values 0.987 | locus YDR334W, strain swr1, hits give low values 0.997 | locus YDR335W, strain msn5, hits give low values 1.02 | locus YDR388W, hits give low values 0.997 | locus YDR392W, strain spt3, hits give low values 0.884 | locus YDR502C, strain sam2, hits give low values 0.999 | locus YEL003W, strain gim4, hits give low values 0.991 | locus YEL037C, strain rad23, hits give low values 1.02 | locus YEL061C, strain CIN8 (second series), hits give low values 1 | locus YEL061C, strain CIN8, hits give low values 1.01 | locus YER015W, strain faa2, hits give low values 0.991 | locus YER016W, strain bim1, hits give low values 0.975 | locus YER110C, hits give low values 0.998 | locus YER111C, strain swi4, hits give low values 0.999 | locus YER155C, strain BEM2 (second series), hits give low values 0.983 | locus YER155C, strain BEM2, hits give low values 0.966 | locus YER167W, strain BCK2, hits give low values 1.01 | locus YFR010W, strain ubp6, hits give low values 1.01 | locus YGL078C, strain dbp3, hits give low values 1 | locus YGL086W, strain mad1, hits give low values 0.997 | locus YGL167C, strain pmr1, hits give low values 0.988 | locus YGL173C, strain kem1, hits give low values 0.98 | locus YGL227W, strain vid30, hits give low values 1.01 | locus YGL240W, strain doc1, hits give low values 0.953 | locus YGL248W, strain PDE1, hits give low values 1.01 | locus YGL253W, strain hxk2, hits give low values 1.02 | locus YGR078C, strain PAC10, hits give low values 1.03 | locus YGR135W, strain pre9, hits give low values 0.996 | locus YGR229C, strain SMI1, hits give low values 1.02 | locus YGR252W, strain gcn5, hits give low values 0.97 | locus YHR013C, strain ard1, hits give low values 0.956 | locus YHR027C, strain rpn1, hits give low values 1 | locus YHR030C, strain SLT2, hits give low values 1.01 and 0.993 | locus YHR079C, strain IRE1 (second series), hits give low values 0.989 | locus YHR079C, strain IRE1, hits give low values 0.989 | locus YHR094C, strain hxt1, hits give low values 0.994 | locus YHR129C, strain ARP1, hits give low values 1.01 | locus YHR142W, strain chs7, hits give low values 1.02 | locus YHR200W, strain rpn10, hits give low values 0.995 | locus YIL066C, strain RNR3, hits give low values 1.02 | locus YIL073C, strain SPO22, hits give low values 1.05 | locus YIL125W, strain kgd1, hits give low values 0.998 | locus YIR030C, strain dcg1, hits give low values 1.01 | locus YJL092W, strain hpr5, hits give low values 1 | locus YJL095W, strain BCK1 (second series), hits give low values 1 | locus YJL095W, strain BCK1, hits give low values 1.01 and 0.992 | locus YJL115W, strain asf1, hits give low values 0.993 | locus YJL129C, strain trk1, hits give low values 1.01 | locus YJL134W, strain LCB3, hits give low values 1.01 | locus YJL154C, strain vps35, hits give low values 0.999 | locus YJL164C, strain tpk1, hits give low values 0.994 | locus YJL166W, strain qcr8, hits give low values 0.996 | locus YJL168C, strain set2, hits give low values 0.993 | locus YJL187C, strain SWE1 (second series), hits give low values 1.02 | locus YJL187C, strain SWE1, hits give low values 0.976 | locus YJR043C, strain POL32, hits give low values 0.997 | locus YJR066W, strain TOR1, hits give low values 0.947
